Results published in PubChem BioAssay.

The compounds below were run on XIP peptide (Xip251-270) binding (assay: small-molecule binders of XIP peptide, primary screen, biochemical, small-molecule microarray, fluorescence 635/667 nm, 0.1 µg/mL protein (AID 1182)). Details: fluorescent protein binding, 635 nm, higher = more signal, called active from +8 up or from −8 down.

Composite z-score, inactive:
COCCOC(=O)N1C(=O)[C@@]2(c3cc(C#CCC(C(=O)OC)C(=O)OC)ccc31)[C@H](C(N)=O)[C@H]1C(=O)O[C@H](c3ccccc3)[C@H](c3ccccc3)N1[C@@H]2c1ccccc1OCCO 0.286
C=C(COC)/C(=C/C[C@@H](OC(C)=O)c1cccc(OCCO)c1)c1cnc2ccccc2c1 0.281
CC(C)[Si](C#Cc1ccccc1)(O[C@H](c1ccccc1)c1cn(Cc2ccccc2)nn1)C(C)C 0.0554
C[C@]1(C(=O)O)c2ccccc2C(=O)N(Cc2cc(C(F)(F)F)cc(C(F)(F)F)c2)[C@H]1c1ccc(CO)cc1 0.17
[N-]=[N+]=NCc1ccccc1[C@H]1OC(c2ccc(OCCCO)cc2)=N[C@@]1(CCS(=O)(=O)c1ccccc1)C(=O)NCCN1CCOCC1 -0.0093
C=CC[C@@]1(C(=O)NCCCOC)N=C(c2ccc(OCCCO)cc2)O[C@@H]1c1ccccc1CN=[N+]=[N-] 0.204
CC(=O)NCCCC[C@@H]1NC(=O)[C@H]2C[C@@H](C(=O)O)[C@@H](c3cccc(OCCO)c3)N2C1=O 1.31
C=CCNC(=O)[C@H]1[C@@H]2C(=O)O[C@@H](c3ccccc3)[C@@H](c3ccccc3)N2[C@@H](c2ccc(O)cc2)[C@]12C(=O)Nc1ccccc12 -0.067
Cc1ccc(S[C@]2(C(=O)NC(C)C)CC(=O)N(Cc3ccccc3)[C@@H]2c2ccc(CO)cc2I)cc1 1.69
COC(=O)c1ccc(OC)c(/C=C\CC(OC(=O)c2ccncc2)c2ccccc2)c1 (stereo not given) 0.601
COc1ccc([Si](C)(C)[C@H]2[C@H](CC(=O)N(CCO)Cc3ccccc3)O[C@@]3(C(=O)N(Cc4ccc(N5C(=O)c6cccc7cccc5c67)cc4)c4ccccc43)[C@@H]2C)cc1 1.74
C=C(C)C1CN([C@H](CO)c2ccccc2)C(=O)/C1=C\c1ccccc1 (stereo not given in full) -0.598
C[N+](C)(C)CCCC[C@@H]1NC(=O)[C@H]2C[C@@H](C(=O)NCCCCCN)[C@@H](c3ccc(O)cc3)N2C1=O 0.528
CC(=O)NCCCC[C@@H]1NC(=O)[C@H]2C[C@@H](C(=O)NCCCCCN)[C@@H](c3ccc(O)cc3)N2C1=O 0.222
O=C1c2ccccc2[C@](Cc2ccccc2I)(C(=O)NCCN2CCOCC2)[C@H](c2ccc(CO)cc2)N1Cc1ccccc1C(F)(F)F 0.0302
CCOC(=O)C[C@H]1[C@H](OC(=O)c2ccc(-c3ccccc3)cc2)[C@@H](NC(=O)c2ccc(-c3ccccc3)cc2)c2cc(OCCCO)ccc2N1C(=O)c1ccccc1 1.11
COC(=O)C1=CC(CCCO)=CC(c2ccc(CN3CCCC3)cc2)N(C)C=C1C(=O)OC (stereo not given) 0.736
CCCC1(C(=O)OC)C=C2C(=C(C(C)C)C(=O)C2C)CN1 (stereo not given) -0.275
C=CCOC(=O)[C@H]1[C@@H]2C(=O)O[C@@H](c3ccccc3)[C@@H](c3ccccc3)N2[C@@H](c2ccc(OCCOC(=O)[C@H]3C[C@H]4C(=O)NCC(=O)N4[C@H]3c3cccc(OCCO)c3)cc2)[C@]12C(=O)Nc1ccc(I)cc12 0.585
C=CCNC(=O)[C@H]1[C@@H]2C(=O)O[C@@H](c3ccccc3)[C@@H](c3ccccc3)N2[C@@H](c2ccc(O)cc2)[C@]12C(=O)N(C(=O)OCCOC)c1ccc(C#Cc3ccc(OC)cc3)cc12 -0.184
CS(=O)(=O)CCOC(=O)C1=CC(CCCO)=CC(C2CC2)N(Cc2sc3ccccc3c2Cl)C=C1C(=O)OCCS(C)(=O)=O (stereo not given) 1.05
CC(C)(C)OC(=O)CC[C@@]1(C(=O)N2CCOCC2)N=C(c2ccc(OCCCO)cc2)O[C@@H]1c1ccccc1CN=[N+]=[N-] 3.3
CN1C(=O)C2C=CC(C(O)c3ccc(I)cc3)N(N(c3ccccc3)c3ccccc3)C2C1=O (stereo not given) 0.157
CC(C)(C)OC(=O)N1[C@@H](C=C(Br)Br)COC1(C)C 5.39
CCCN1C(=O)[C@@]2(c3ccc([N+](=O)[O-])cc3)CC(=O)N(C3CCCCC3)[C@@H]2c2ccc(CO)cc21 -0.403
C=CCNC(=O)[C@H]1[C@@H]2C(=O)O[C@@H](c3ccccc3)[C@@H](c3ccccc3)N2[C@@H](c2ccc(OCCO)cc2)[C@]12C(=O)N(C(=O)OCCOC)c1ccc(C#CCC(C(=O)OC)C(=O)OC)cc12 0.275
CN1C(=O)C2C=CC(C(O)COCc3ccccc3)N(Nc3ccc([N+](=O)[O-])cc3[N+](=O)[O-])C2C1=O (stereo not given) 0.649
COC(=O)C1=CC(c2ccc(CO)cc2)=CC(C2CC2)N(Cc2cc3c(cc2Br)OCO3)C=C1C(=O)OC (stereo not given) 1.59
C=CC[C@H](O)c1ccc(O)c(F)c1 -0.51
COc1ccc(C(O)C2C=CC3C(=O)N(c4ccccc4)C(=O)C3N2Nc2ccccc2F)c2ccccc12 (stereo not given) 1.56
C=C(COC)C(=O)CC[C@@H](OC(=O)c1ccccc1-c1ccccc1C(=O)O)c1ccccc1OCCO 0.106
COC(=O)C(CC#Cc1ccc2c(c1)[C@]1(C(=O)N2)[C@H](C(=O)N2CCCCCCC2)[C@H]2C(=O)O[C@H](c3ccccc3)[C@H](c3ccccc3)N2[C@@H]1c1ccc(OCCO)cc1)C(=O)OC 6.2
C[C@H]1C2[C@H](Cc3ccccc3)NC(=O)[C@]23C(=O)N[C@@H](Cc2ccccc2)C(=O)N2CCC[C@H]2C(=O)NC/C=C/CC/C=C/C3[C@@H]2O[C@]12C (stereo not given in full) 0.182
CCCC[C@@H](O)C1=C(C)Cn2c(=O)n(-c3ccccc3)c(=O)n2[C@H]1CO -0.387
CC(C)c1ccc(NN2C(C(O)C3CCCCC3)C=CC3C(=O)N(c4ccccc4)C(=O)C32)cc1 (stereo not given) 0.668
